Here are results for 19 compounds from PubChem BioAssay (NCATS).

Assay [1] has as its system HACAT. In words: qHTS assay to identify novel small-molecules to repurpose for Merkel cell carcinoma treatment (AID 1296009). As to conditions: MCC and control cell lines, CellTiter-Glo viability, 72 h; at 44.8 µM (top of the series) unless noted. Summed up: (§1)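 Cells exposed to NPC (8-point) and MIPE (11-point) compound dilutions for 72 hr at 37 degree celsius; viability read by CellTiter-Glo luminescence, normalized to no-cell and DMSO in-plate controls.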

The next assay deals with MCC-13. The description is as above. As to conditions: MCC and control cell lines, CellTiter-Glo viability, 72 h; series mostly up to 46 µM. Summed up:
as §1

The next assay relates to MCC-26. The assay is described as above. The conditions noted are these: MCC and control cell lines, CellTiter-Glo viability, 72 h; series mostly up to 46 µM. The method in brief:
as §1

For another assay, the system named is MKL-1. The description is as above. The conditions noted are these: MCC and control cell lines, CellTiter-Glo viability, 72 h; series mostly up to 46 µM. The method in brief:
as §1

The subject of a further assay is MKL-2. The description is as above. The conditions noted are these: MCC and control cell lines, CellTiter-Glo viability, 72 h; series mostly up to 46 µM. Summed up:
as §1

For another assay, the system named is KB-3-1. The assay is described as follows: Cytotoxic Profiling of Annotated Libraries Using Quantitative High-Throughput Screening (AID 1296008). As to conditions: Five cell lines viability, CellTiter-Glo ATP luminescence, 48-72 h; max response: hits give low values. Summed up:
(§2)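 Compounds were pin-transferred onto cells and incubated 48 or 72 hr at 37 degree Celsius, 95% humidity. CellTiter-Glo was added, plates sat 10 min at room temperature, then ATP-coupled luminescence was imaged as the viability read-out.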

Assay [2] deals with NIH3T3. The description is as above. The conditions noted are these: Five cell lines viability, CellTiter-Glo ATP luminescence, 48-72 h; max response: hits give low values. The method in brief: as §2
The test system of the next assay is HEK293T. In words: qHTS assay to identify novel small-molecules to repurpose for Merkel cell carcinoma treatment (AID 1296009). The conditions noted are these: MCC and control cell lines, CellTiter-Glo viability, 72 h; at 44.8 µM (top of the series) unless noted. The method in brief:
as §1

For assay [3], the system named is NIH3T3. The assay is described as above. The conditions noted are these: MCC and control cell lines, CellTiter-Glo viability, 72 h; at 44.8 µM (top of the series) unless noted. Summed up:
as §1

Assay [4] concerns HaCat. The assay is described as follows: Cytotoxic Profiling of Annotated Libraries Using Quantitative High-Throughput Screening (AID 1296008). The conditions noted are these: Five cell lines viability, CellTiter-Glo ATP luminescence, 48-72 h; max response: hits give low values. Summed up:
as §2

Inconclusive results are not listed. A number with no mark means an inactive call. Active and inactive are the calls of the source. Calls follow the shape of the dose curve; as a rule, active = well fitted inhibition curve with a large enough effect; inconclusive = small, poorly fitted or top-dose-only effect; inactive = flat fitted curve, though single readings scatter.
% is scaled to controls: 0 for no effect and ±100 for the full control effect; potency is read from the fitted curve at half-maximal effect.
Also: nearly all actives have a fitted effect of over 60% in size.

On to `CC(C)NCC(O)c1cc(O)cc(O)c1` (configuration not stated), for which the compound was called inactive in the assay with HACAT [1]. Further, the Potency entry in the assay with MCC-13, with MCC-26 and in the assay with MKL-1 was “inactive” each time.

In the case of `CC(C)(C)c1ccc(C(=O)CCCN2CCC(OC(c3ccccc3)c3ccccc3)CC2)cc1`, the Potency in the assay on MKL-2 is 7.5 µM (active).

In the case of `CC(C)COCC(CN(Cc1ccccc1)c1ccccc1)N1CCCC1` (configuration not stated), the max response with KB-3-1 was -4.17%. Besides, the Potency in the assay on NIH3T3 [2] is 26.6 µM (active).

For the compound `CCO/C([O-])=N/c1c[n+](N2CCOCC2)no1`, the max response with NIH3T3 [2] was -0.944%. Moreover, the Potency result in the assay with MCC-13, in the assay on MCC-26 and with MKL-2 was “inactive” in each case.

Turning to `CN(C)C(=O)Oc1ccc[n+](C)c1`, the result in the assay on HEK293T and in the assay with NIH3T3 [3] was inactive. Besides, the Potency result in the assay with MCC-13, in the assay with MCC-26, in the assay on MKL-1 and in the assay on MKL-2 was “inactive” each time.

With `O=C(O)CP(=O)(O)O`, the max response in the assay on KB-3-1 was 0.355%. For the same compound, the outcome with NIH3T3 [2], in the assay with HEK293T and in the assay with NIH3T3 [3] was inactive. The Potency entry in the assay with MCC-13, with MCC-26, with MKL-1 and in the assay with MKL-2 was “inactive” throughout.

In the case of `COC(=O)C1=C(C)NC(C)=C(C(=O)OCCN(C)Cc2ccccc2)C1c1cccc([N+](=O)[O-])c1` (configuration not stated), in the assay on NIH3T3 [2], the Potency was 26.6 µM (active).

Turning to `C[N+](C)(C)CCOC(N)=O`, the figures for the max response in the assay on KB-3-1 and with NIH3T3 [2] were 27.4% and -0.0921%, respectively. The outcome in the assay with HEK293T was inactive. Moreover, the Potency result in the assay with MCC-13, in the assay with MCC-26, with MKL-1 and in the assay on MKL-2 was “inactive” throughout.

Regarding `C[C@@H](O)[C@H]1C(=O)N2C(C(=O)O)=C(SCCN=CN)C[C@H]12`, the figures for the max response in the assay on KB-3-1 and in the assay with NIH3T3 [2] were -8.98% and -19.7%, respectively. Also, the Potency result in the assay on MCC-13, with MCC-26, in the assay on MKL-1 and in the assay with MKL-2 was “inactive” throughout.

`O=C1NCN(c2ccccc2)C12CCN(CCCC(c1ccc(F)cc1)c1ccc(F)cc1)CC2`: in the assay on MKL-2, the Potency was 23.7 µM (active).

For `OCCN1CCN(CC/C=C2/c3ccccc3Sc3ccc(C(F)(F)F)cc32)CC1`, in the assay on HaCat [4], the max response is -11.5%. Moreover, in the assay with MCC-26, the Potency entry was “inactive”.

`C[C@]12CCC(=O)C=C1CC[C@@H]1[C@@H]2C(=O)C[C@@]2(C)[C@H]1CC[C@]2(O)C(=O)CO`: in the assay with NIH3T3 [2], the max response is 1.17%. Moreover, the compound was called inactive in the assay with HEK293T. Besides, the Potency entry in the assay on MCC-13, with MCC-26, in the assay with MKL-1 and in the assay on MKL-2 was “inactive” throughout.

`CSc1ccc(C(=O)c2[nH]c(=O)[nH]c2C)cc1`: the result with HACAT [1] and in the assay on NIH3T3 [3] was inactive. The Potency result with MCC-13, in the assay with MCC-26, in the assay with MKL-1 and in the assay on MKL-2 was “inactive” each time.

Take `CN(C)CCN(Cc1cccs1)c1ccccn1`: the result in the assay on HACAT [1] was inactive. In addition, the Potency result with MCC-13, with MCC-26, with MKL-1 and in the assay with MKL-2 was “inactive” in each case.

In the case of `CN1CCN(CC(=O)N2c3ccccc3C(=O)Nc3cccnc32)CC1`, the outcome with HACAT [1] was “inactive [at 4.96 µM]”. The values for the activity change, negative = cytotoxicity in the assay on MCC-13, with MCC-26 and with MKL-2 were 8.41% [at 4.84 µM], 1.14% [at 4.84 µM] and 15.9% [at 4.84 µM], respectively.

Turning to `COC(=O)C1=C(C)NC(C)=C(C(=O)OC(C)(C)CN(C)CCC(c2ccccc2)c2ccccc2)C1c1cccc([N+](=O)[O-])c1` (configuration not stated), the Potency result in the assay on MCC-26 is “inactive”. The Potency in the assay on MKL-1 was 23.7 µM (active).

Regarding `Nc1nc(N)c2nc(-c3ccccc3)c(N)nc2n1`, the max response with HaCat [4] is -19.1%. Further, the Potency result in the assay with MCC-26 was “inactive”.

On to `CCCCNC(=O)NS(=O)(=O)c1ccc(C)cc1`, for which the outcome in the assay with HEK293T was inactive. The Potency entry with MCC-13, in the assay on MCC-26, with MKL-1 and with MKL-2 was “inactive” each time.

As for `CN(C(=O)CCCOc1ccc2[nH]c(=O)ccc2c1)C1CCCCC1`, the values for the max response with KB-3-1 and in the assay on NIH3T3 [2] were -8.72% and -24.3%, respectively. Further, the Potency entry in the assay with MCC-13, with MCC-26 and in the assay on MKL-2 was “inactive” each time.
